# Assay results as given in ChEMBL document CHEMBL1961873, “Compounds: GSK PKIS; Assays: Nanosyn kinase panel” (2012).
# “And” between values parts separate entries of the source, which are not always exact repeats. Identical values can stand only once.
# Tests used:
# [1] = target: Platelet-derived growth factor receptor beta (Homo sapiens) (UniProt P09619); details: at 1 µM;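 note: each value is a mean percent inhibition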
# [2] = target: Tyrosine-protein kinase FRK (Homo sapiens) (UniProt P42685); details: at 0.1 µM
# [3] = target: Tyrosine-protein kinase FRK (Homo sapiens) (UniProt P42685); details: at 1 µM
# [4] = target: Protein-tyrosine kinase 2-beta (Homo sapiens) (UniProt Q14289); details: at 0.1 µM
# [5] = target: Protein-tyrosine kinase 2-beta (Homo sapiens) (UniProt Q14289); details: at 1 µM
# [6] = target: Proto-oncogene tyrosine-protein kinase receptor Ret (Homo sapiens) (UniProt P07949); details: at 0.1 µM
# [7] = target: Proto-oncogene tyrosine-protein kinase receptor Ret (Homo sapiens) (UniProt P07949); details: at 1 µM
# [8] = tested on: Proto-oncogene tyrosine-protein kinase receptor Ret (Homo sapiens), P07949 [V804L]; details: at 0.1 µM
# [9] = tested on: Proto-oncogene tyrosine-protein kinase receptor Ret (Homo sapiens), P07949 [V804L]; details: at 1 µM
# [10] = tested on: Proto-oncogene tyrosine-protein kinase receptor Ret (Homo sapiens), P07949 [Y791F]; details: at 0.1 µM
# [11] = tested on: Proto-oncogene tyrosine-protein kinase receptor Ret (Homo sapiens), P07949 [Y791F]; details: at 1 µM
# [12] = target: Macrophage-stimulating protein receptor (Homo sapiens) (UniProt Q04912); details: at 0.1 µM
# [13] = target: Macrophage-stimulating protein receptor (Homo sapiens) (UniProt Q04912); details: at 1 µM
# [14] = target: Proto-oncogene tyrosine-protein kinase ROS (Homo sapiens) (UniProt P08922); details: at 0.1 µM
# [15] = target: Proto-oncogene tyrosine-protein kinase ROS (Homo sapiens) (UniProt P08922); details: at 1 µM
# [16] = target: Proto-oncogene tyrosine-protein kinase Src (Homo sapiens) (UniProt P12931); details: at 0.1 µM
# [17] = target: Proto-oncogene tyrosine-protein kinase Src (Homo sapiens) (UniProt P12931); details: at 1 µM
# [18] = target: Tyrosine-protein kinase Srms (Homo sapiens) (UniProt Q9H3Y6); details: at 0.1 µM
# [19] = target: Tyrosine-protein kinase Srms (Homo sapiens) (UniProt Q9H3Y6); details: at 1 µM
# [20] = target: Tyrosine-protein kinase SYK (Homo sapiens) (UniProt P43405); details: at 0.1 µM;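 note: reported percentages are mean inhibition values for SYK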
# Chain of Proto-oncogene tyrosine-protein kinase Src (Homo sapiens) (P12931 2-536 limits assumed): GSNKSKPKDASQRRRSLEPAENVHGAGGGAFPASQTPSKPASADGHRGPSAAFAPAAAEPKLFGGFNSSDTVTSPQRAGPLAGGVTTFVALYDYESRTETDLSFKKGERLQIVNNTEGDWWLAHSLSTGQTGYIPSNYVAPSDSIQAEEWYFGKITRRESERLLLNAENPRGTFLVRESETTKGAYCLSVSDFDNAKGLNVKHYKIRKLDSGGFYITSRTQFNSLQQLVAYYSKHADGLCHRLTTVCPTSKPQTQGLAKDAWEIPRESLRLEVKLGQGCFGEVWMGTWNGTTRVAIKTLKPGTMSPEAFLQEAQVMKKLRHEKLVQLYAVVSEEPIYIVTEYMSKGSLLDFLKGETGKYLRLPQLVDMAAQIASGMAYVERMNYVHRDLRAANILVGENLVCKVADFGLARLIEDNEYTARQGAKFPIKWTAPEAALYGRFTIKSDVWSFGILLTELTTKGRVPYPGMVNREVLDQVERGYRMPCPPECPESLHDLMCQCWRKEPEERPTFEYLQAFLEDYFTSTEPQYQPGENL
# Chain of Macrophage-stimulating protein receptor (Homo sapiens) (Q04912 25-304 limits assumed): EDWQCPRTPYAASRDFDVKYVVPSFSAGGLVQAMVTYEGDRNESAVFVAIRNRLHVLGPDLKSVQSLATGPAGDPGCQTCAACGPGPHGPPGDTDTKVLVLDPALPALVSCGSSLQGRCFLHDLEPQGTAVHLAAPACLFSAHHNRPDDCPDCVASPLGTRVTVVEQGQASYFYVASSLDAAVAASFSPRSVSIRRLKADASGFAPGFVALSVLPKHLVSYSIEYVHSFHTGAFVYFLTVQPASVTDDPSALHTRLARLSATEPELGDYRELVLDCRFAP
# Chain of Macrophage-stimulating protein receptor (Homo sapiens) (Q04912 310-1400 limits assumed): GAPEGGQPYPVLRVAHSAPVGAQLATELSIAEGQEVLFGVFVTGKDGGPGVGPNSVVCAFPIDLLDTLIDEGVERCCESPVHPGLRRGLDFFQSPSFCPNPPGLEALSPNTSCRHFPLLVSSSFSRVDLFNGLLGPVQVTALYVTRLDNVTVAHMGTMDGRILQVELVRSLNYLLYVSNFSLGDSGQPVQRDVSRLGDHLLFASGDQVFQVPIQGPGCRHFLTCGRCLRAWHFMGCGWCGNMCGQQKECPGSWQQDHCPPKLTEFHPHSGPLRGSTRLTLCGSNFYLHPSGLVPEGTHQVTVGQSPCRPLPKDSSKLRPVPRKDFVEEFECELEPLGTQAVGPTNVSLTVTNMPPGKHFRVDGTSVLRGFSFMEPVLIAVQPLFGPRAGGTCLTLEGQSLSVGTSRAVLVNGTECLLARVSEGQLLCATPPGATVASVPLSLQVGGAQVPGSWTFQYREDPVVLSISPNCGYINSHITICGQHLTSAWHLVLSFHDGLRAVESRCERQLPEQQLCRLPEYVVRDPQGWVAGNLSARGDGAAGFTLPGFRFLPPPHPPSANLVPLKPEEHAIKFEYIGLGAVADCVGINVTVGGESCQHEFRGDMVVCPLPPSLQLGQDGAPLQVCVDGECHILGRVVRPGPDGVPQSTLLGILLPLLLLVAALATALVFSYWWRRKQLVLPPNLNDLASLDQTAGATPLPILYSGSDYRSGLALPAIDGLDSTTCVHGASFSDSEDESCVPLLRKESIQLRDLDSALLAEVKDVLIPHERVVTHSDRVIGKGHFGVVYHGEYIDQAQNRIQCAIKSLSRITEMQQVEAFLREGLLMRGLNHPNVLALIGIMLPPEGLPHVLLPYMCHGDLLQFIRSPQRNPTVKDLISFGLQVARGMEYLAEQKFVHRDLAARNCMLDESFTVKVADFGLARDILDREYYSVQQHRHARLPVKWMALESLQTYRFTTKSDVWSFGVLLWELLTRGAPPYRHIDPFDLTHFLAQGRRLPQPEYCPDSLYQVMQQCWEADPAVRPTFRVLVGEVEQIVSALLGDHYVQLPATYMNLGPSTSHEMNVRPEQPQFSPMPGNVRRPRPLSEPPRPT
# Chain of Proto-oncogene tyrosine-protein kinase receptor Ret (Homo sapiens), P07949 [Y791F] (P07949 whole entry Y791F): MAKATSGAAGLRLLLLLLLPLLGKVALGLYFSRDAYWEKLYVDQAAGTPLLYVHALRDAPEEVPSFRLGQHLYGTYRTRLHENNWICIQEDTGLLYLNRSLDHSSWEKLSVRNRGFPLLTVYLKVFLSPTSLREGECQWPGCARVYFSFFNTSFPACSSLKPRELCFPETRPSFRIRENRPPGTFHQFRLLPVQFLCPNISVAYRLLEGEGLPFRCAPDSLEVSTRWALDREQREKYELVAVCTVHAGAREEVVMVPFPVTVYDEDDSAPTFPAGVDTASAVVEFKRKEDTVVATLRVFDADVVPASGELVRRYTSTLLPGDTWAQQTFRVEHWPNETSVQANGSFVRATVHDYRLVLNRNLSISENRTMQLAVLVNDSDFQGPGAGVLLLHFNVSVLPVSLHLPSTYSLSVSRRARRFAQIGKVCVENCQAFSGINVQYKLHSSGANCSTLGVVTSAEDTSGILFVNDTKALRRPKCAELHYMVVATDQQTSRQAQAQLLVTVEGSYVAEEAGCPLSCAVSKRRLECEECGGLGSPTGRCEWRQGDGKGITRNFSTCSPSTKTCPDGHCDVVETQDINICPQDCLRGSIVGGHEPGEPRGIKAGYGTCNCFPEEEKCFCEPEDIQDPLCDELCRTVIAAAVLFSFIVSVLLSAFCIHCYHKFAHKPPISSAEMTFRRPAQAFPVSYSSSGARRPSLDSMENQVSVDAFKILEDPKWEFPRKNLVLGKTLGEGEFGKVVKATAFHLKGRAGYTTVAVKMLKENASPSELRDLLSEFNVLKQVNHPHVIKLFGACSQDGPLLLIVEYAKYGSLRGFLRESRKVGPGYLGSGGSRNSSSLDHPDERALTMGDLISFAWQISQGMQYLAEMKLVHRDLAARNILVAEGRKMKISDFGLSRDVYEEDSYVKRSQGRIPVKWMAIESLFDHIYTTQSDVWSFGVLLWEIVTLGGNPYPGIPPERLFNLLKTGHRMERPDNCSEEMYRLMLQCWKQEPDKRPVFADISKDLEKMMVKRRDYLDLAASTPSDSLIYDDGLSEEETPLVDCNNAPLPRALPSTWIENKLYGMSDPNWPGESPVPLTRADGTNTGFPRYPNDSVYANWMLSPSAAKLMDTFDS
# Chain of Platelet-derived growth factor receptor beta (Homo sapiens) (P09619 whole entry): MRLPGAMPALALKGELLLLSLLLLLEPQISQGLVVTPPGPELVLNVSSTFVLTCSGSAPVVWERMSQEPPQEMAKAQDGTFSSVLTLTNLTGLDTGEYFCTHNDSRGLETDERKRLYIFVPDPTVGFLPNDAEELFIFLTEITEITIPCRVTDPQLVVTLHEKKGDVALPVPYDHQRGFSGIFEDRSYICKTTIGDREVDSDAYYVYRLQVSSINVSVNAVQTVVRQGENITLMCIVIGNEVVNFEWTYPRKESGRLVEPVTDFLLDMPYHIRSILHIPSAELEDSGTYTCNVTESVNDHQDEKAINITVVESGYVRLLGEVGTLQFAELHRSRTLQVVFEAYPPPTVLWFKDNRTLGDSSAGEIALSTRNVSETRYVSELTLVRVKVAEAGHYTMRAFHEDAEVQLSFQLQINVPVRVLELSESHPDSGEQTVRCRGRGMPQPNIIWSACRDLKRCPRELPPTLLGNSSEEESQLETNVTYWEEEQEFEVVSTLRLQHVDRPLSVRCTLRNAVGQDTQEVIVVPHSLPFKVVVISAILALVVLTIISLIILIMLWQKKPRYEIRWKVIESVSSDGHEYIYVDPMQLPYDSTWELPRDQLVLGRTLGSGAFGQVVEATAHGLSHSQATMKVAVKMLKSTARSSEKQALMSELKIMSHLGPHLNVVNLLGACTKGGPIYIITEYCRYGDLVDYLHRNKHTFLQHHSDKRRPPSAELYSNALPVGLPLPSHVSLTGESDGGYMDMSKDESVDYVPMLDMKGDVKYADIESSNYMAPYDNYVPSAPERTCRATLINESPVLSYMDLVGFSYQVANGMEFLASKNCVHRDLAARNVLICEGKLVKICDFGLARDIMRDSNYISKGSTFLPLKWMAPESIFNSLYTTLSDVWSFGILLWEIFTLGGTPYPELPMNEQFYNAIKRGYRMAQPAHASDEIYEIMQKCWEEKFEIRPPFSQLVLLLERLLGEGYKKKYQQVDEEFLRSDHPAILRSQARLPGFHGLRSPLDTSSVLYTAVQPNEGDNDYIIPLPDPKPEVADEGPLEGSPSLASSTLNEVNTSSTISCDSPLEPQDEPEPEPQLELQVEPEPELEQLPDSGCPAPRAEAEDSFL
# Chain of Proto-oncogene tyrosine-protein kinase receptor Ret (Homo sapiens) (P07949 whole entry): as the sequence (P07949 whole entry Y791F) above, with F791Y counted along it
# Chain of Proto-oncogene tyrosine-protein kinase receptor Ret (Homo sapiens), P07949 [V804L] (P07949 whole entry V804L): as the sequence (P07949 whole entry Y791F) above, with F791Y, V804L counted along it
# Chain of Tyrosine-protein kinase FRK (Homo sapiens) (P42685 whole entry): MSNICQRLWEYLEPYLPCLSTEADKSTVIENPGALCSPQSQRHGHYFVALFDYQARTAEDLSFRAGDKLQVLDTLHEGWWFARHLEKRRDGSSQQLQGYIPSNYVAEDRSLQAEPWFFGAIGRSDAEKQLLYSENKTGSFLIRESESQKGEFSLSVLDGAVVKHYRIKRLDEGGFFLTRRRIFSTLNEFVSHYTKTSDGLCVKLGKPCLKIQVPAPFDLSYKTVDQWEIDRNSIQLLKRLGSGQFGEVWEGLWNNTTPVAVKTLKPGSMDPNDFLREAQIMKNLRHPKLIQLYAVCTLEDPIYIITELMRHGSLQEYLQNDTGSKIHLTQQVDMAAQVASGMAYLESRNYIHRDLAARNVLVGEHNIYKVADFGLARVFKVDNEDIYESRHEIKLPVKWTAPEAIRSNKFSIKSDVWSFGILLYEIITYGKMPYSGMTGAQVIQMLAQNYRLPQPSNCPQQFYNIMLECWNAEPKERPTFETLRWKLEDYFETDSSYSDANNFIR
Compound,inhibition [1],inhibition [2],inhibition [3],inhibition [4],inhibition [5],inhibition [6],inhibition [7],inhibition [8],inhibition [9],inhibition [10],inhibition [11],inhibition [12],inhibition [13],inhibition [14],inhibition [15],inhibition [16],inhibition [17],inhibition [18],inhibition [19],inhibition [20]
CN1CCN(Cc2ccc(-c3cc4ncnc(Nc5ccc(OCc6cccc(F)c6)c(Cl)c5)c4s3)o2)CC1,6.41% and 13%,2.16% and 3.11%,3.13% and 4.91%,8.63% and 10.6%,8.03% and 19.6%,6.83% and 5.69%,13.4% and 14.8%,3.67% and 4.61%,5.81% and 10.9%,4.88% and 3.59%,11.4% and 17.4%,3.2% and 3.55%,10.2% and 6.54%,3.07% and 6.46%,6.26% and 12.4%,4.74%,13.4% and 18.3%,-1.16% and -1.22%,0.02% and -0.37%,0.19% and -1.76%
Fc1cccc(COc2ccc(Nc3ncncc3C#Cc3ccccc3)cc2Cl)c1,8.55%,1.23%,1.62%,13.9%,15.1%,-0.25%,5.48%,5.31%,11.9%,5.33%,15.1%,1.12%,1.28%,7.63%,4.43%,4.7%,9.06%,-1.92%,-0.3%,-5.72%
Cc1c2ccc(N(C)c3ccnc(Nc4cccc(S(N)(=O)=O)c4)n3)cc2nn1C,79.2%,10.4%,46.1%,10.9%,39%,44.6%,77.5%,10.1%,37.3%,60.6%,80.3%,2.6%,9.61%,38.7%,78.1%,40.5%,82.8%,1.27%,17.6%,-4.22%
N#Cc1ccc2c(-c3ccnc(NC4CC4)n3)c(-c3ccc(F)cc3)nn2c1,16.8%,1.44%,0.3%,-1.69%,0.44%,5.41%,8.1%,3.66%,2.65%,4.65%,10.8%,2.34%,0.41%,1.21%,1.91%,2.91%,3.58%,0.49%,-0.99%,0.61%
CCCNc1cccc(-n2ncc3c(N/N=C/c4ccncc4)ncnc32)c1,78.8%,0.57%,3.14%,2.47%,12.2%,15%,54.7%,7.89%,40.7%,16.4%,65.2%,11.7%,57.9%,6.09%,33.4%,19.5%,81.8%,4.26%,7.86%,3.8%
COc1cccc(Nc2nccc(-c3cnn4ncccc34)n2)c1,70%,0.08%,4.45%,28.5%,86.6%,1.21%,17.1%,3.16%,22.6%,2.74%,24%,6.23%,15.1%,38.2%,71.1%,7.33%,41.6%,1.25%,-1.9%,-0.98%
NC(=O)c1ccc2c(-c3ccnc(NCCCO)n3)c(-c3ccc(F)cc3)nn2c1,18.2%,4.1%,3.97%,17.1%,12.2%,5.55%,16.6%,1.73%,4.71%,6.62%,19.4%,2.03%,9.13%,8.51%,10.6%,0.24%,12.9%,15%,4.79%,-5.36%
CCn1c(-c2nonc2N)nc2cncc(C(=O)NCCNC)c21,12.4%,3.22%,3.52%,4.6%,8.62%,6.45%,7.16%,4.21%,17.1%,7.45%,12.2%,1.51%,1.07%,3.34%,14%,8.77%,6.62%,-2.48%,-2.36%,-1.48%
Nc1nonc1-c1nc2cnccc2n1C1CC1,26.9% and 22.4%,3.06% and 1.01%,1.87% and 3.49%,9.52% and 11.2%,8.23% and 11.7%,4.13% and 4.16%,10.6% and 0.77%,4.79% and 3.57%,9.45% and 6.56%,6.44% and 5.27%,6.05% and 3.67%,-0.62% and 3.72%,9.46% and 1.74%,7.08% and 4.44%,15.1% and 14.1%,3.78% and -1.17%,8.03% and 5.68%,-1.43% and -0.81%,0.98% and 0.04%,1.89% and -3.36%
Nc1nccc(-c2c(-c3ccc(F)cc3)ncn2C2CCNCC2)n1,32% and 25.6%,0.53% and 0.26%,1.84% and 3.88%,-6.28% and 0.77%,-3.71% and 3.63%,-0.37% and 2.86%,14.1% and 4.3%,0.39% and 2.71%,9.24% and 2.58%,0.26% and 3.84%,18.1% and 7.68%,7.21%,-1.75% and 1.85%,1.07% and 4.79%,8.31% and 7.82%,-4.6% and -5.2%,0.47% and 5.61%,-1% and 0.6%,1.09% and -0.34%,0.33% and 1.19%
CC1=C(C(=O)Nc2ccc3[nH]nc(C)c3c2)C(c2ccc(C(F)(F)F)cc2)CC(=O)N1 (stereo not given),12.2%,1.26%,6.47%,10.8%,5.14%,7.82%,44.2%,12.2%,42.2%,10.5%,38.1%,5.1%,23.9%,4.15%,17.6%,1.6%,22.7%,0.76%,-1.98%,-4.6%
OCCCNc1nccc(-c2c(-c3ccc(F)cc3)nn3cc(C(F)(F)F)ccc23)n1,14.4%,0.71%,1.35%,3.13%,7.75%,4.24%,11.4%,1.59%,3.05%,6.39%,6.1%,0.58%,1.65%,4.09%,6.03%,5.06%,8.49%,-0.48%,-0.71%,5.03%
NS(=O)(=O)c1ccc(N/N=C2\C(=O)Nc3cccc(CCc4ccncc4)c32)cc1,58.5%,-0.74%,-0.31%,4.23%,20.1%,21.6%,43.4%,38.5%,43.6%,18.8%,29.1%,-0.73%,5.76%,3%,9.09%,3.83%,9.5%,1.9%,1.2%,0.03%
